Measured values published in PubChem BioAssay AID449739 (Vanderbilt High Throughput Screening Facility, 2010).
Screen size: about 100,000 compounds; about 4,200 (4.2%) were called active. The sample holds actives, similar compounds and a random draw of the others, so the mix is not that of the screen.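 Rule for the calls: active = single-dose well whose peak fluorescence ratio is a statistical outlier from its plate by either plate-standardised score or position-corrected B-score; inactive = the rest.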

What follows are molecules tested against Voltage-dependent T-type calcium channel subunit alpha-1H (Homo sapiens) (UniProt O95180) (assay: Cav3.2 calcium influx blockers – cell-based, Fluo-4 calcium fluorescence, FDSS, MLSMR library, primary screen (AID 449739)). Settings: Cav3.2-expressing cells, at 10 µM, hits give low values.
Voltage-dependent T-type calcium channel subunit alpha-1H (Homo sapiens), sequence (O95180 whole entry, looked up): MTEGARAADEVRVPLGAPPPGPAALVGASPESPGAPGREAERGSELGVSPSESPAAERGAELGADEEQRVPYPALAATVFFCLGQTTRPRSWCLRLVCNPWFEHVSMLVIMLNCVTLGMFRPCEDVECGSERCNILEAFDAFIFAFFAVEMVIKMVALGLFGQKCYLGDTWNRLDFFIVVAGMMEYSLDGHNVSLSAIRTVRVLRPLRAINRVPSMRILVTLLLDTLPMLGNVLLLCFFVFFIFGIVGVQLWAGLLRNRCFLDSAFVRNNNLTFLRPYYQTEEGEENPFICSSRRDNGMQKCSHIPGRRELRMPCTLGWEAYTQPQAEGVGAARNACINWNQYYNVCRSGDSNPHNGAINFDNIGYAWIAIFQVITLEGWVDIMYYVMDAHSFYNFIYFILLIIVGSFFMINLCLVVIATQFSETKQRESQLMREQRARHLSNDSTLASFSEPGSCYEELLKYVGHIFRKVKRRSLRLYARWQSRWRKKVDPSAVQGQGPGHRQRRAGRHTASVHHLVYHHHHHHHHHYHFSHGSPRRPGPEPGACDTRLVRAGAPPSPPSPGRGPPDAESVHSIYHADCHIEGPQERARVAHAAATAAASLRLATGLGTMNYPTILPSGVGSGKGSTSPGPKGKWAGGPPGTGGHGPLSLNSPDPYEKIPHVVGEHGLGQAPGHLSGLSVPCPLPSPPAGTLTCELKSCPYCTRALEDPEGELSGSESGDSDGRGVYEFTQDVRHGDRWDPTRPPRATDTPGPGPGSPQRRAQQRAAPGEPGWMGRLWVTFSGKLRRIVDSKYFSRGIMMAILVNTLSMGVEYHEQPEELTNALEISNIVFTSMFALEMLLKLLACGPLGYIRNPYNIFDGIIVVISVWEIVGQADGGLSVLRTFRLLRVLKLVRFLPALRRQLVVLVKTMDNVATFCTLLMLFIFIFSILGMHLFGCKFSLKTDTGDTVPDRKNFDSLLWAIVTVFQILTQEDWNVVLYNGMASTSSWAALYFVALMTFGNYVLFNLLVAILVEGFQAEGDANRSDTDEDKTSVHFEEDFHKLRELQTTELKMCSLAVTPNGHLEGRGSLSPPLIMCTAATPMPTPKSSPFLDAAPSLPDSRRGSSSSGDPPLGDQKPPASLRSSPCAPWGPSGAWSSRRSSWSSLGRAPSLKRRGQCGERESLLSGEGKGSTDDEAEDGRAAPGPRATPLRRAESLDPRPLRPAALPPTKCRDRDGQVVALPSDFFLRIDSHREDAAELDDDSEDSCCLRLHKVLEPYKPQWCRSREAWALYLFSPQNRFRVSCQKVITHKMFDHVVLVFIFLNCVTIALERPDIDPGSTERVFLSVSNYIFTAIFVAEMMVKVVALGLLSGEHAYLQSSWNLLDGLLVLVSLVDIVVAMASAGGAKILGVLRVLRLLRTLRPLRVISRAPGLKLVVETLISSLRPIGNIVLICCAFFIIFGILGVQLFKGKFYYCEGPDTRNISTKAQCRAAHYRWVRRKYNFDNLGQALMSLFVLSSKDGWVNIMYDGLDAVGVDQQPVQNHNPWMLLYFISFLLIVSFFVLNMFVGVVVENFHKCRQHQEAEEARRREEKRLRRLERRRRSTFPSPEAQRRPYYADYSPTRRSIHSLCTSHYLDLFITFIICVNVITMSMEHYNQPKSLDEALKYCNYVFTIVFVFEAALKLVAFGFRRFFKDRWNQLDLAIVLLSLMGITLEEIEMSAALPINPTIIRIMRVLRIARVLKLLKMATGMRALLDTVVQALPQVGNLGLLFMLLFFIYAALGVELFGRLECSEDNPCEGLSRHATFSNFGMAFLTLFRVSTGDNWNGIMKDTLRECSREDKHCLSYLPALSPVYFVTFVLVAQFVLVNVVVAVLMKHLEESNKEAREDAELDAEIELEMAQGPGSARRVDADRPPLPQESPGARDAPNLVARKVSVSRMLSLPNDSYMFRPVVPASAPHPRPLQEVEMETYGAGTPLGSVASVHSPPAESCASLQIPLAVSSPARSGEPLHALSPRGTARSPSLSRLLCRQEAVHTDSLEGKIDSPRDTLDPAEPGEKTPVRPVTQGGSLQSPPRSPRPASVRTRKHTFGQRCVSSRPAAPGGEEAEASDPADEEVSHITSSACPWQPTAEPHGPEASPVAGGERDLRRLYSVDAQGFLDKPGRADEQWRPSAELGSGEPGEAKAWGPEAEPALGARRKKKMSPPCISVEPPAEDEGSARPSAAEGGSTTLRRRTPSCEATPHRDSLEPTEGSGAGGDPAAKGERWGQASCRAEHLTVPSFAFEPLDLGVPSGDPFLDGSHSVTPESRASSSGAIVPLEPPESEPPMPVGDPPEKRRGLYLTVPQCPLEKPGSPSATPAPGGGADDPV

B-score, inactive:
Cc1ccc(CNC(=O)c2ccccc2CCc2ccccc2)cc1 0.145
O=C(CSCc1ccccc1Cl)NNC(=O)c1ccccc1 -0.234
CC(C)=CC(=O)Nc1nnc(-c2ccc(F)cc2)s1 0.294
Cc1ccc(C(=O)NCCNS(=O)(=O)c2ccccc2)cc1 0.965
COC(=O)c1sccc1NC(=O)CCC1CCCC1 -0.847
CC(C)C(=O)N1CCC2(CC1)Oc1ccc(F)cc1C(=O)C21CC(c2ccccc2)=NO1 (stereo unspecified) -0.517
Cc1nn(-c2ccccn2)c2c1C(c1ccncc1)C1=C(CC(C)(C)CC1=O)N2 (stereo unspecified) 0.727
N/C(=N\OC(=O)Nc1ccc(Cl)c(Cl)c1)c1ncc(C(F)(F)F)cc1Cl -0.00792
COc1cc(NS(=O)(=O)c2ccc(N=Cc3c(C)[nH]n(-c4ccccc4)c3=O)cc2)nc(OC)n1 1.56
O=C(Nc1ccccc1)N1CCN(Cc2ccccc2)CC1 0.4
COc1cc(/C=N\NC(=O)CNC(=O)c2cccc([N+](=O)[O-])c2)ccc1O 0.194
CC(C)NC(=O)C(=O)NCCCOC(C)C 0.568
O=C(COc1ccccc1)NCc1ccc2c(c1)OCO2 -1.91
CCOc1ccc(C2=CC(c3ccccc3)n3ncnc3N2)cc1 (stereo unspecified) -0.0885
O=C(NCN1CCN(CCO)CC1)c1cnccn1 0.423
COc1ccc(C2/C=C\CN(S(=O)(=O)c3cccs3)CC(=O)N2Cc2ccc(F)cc2)cc1 (stereo unspecified) -1.93
COc1ccc(-c2cc(C(=O)n3cnc4ccccc43)c3ccccc3n2)cc1 -0.0392
CCOC(=O)/C=C/c1ccc(C(F)(F)F)cc1S(=O)(=O)NC(C)(C)C 0.0548
COc1ccc(-c2nnn(CC(=O)N(CCO)C(C(=O)NC3CCCC3)c3ccc(F)cc3)n2)cc1 (stereo unspecified) -1.11
CCN(CC)C(=O)CN(c1cccc(OC)c1)S(=O)(=O)c1ccc(C)cc1 0.247
COc1ccc(CCNC(=O)CCCCn2c(=O)[nH]c3ccccc3c2=O)cc1OC 0.545
Cc1cnc(NC(=O)CSc2c(Cl)cccc2Cl)s1 -0.466
Cc1nn(C)cc1/C=N/NC(=O)c1sc2ccccc2c1Cl 2.17
O=C(Cc1ccccc1)N/N=C/c1ccc(Cl)cc1Cl -0.673
CC(C)(C)n1nnnc1C(c1ccc(F)cc1)N1CCN(Cc2ccc3c(c2)OCO3)CC1 (stereo unspecified) -3.16
COc1cc([C@H](Cc2ccccc2)NC(C)=O)oc(=O)c1 -0.786
Cc1ccccc1CS(=O)(=O)CC1(O)CCN(C(=O)c2cccc(C(F)(F)F)c2)CC1 0.394
c1ccc(CSc2nnc(-c3ccco3)c(-c3ccco3)n2)cc1 0.232
CCC(=O)Nc1cccc(C2=NOC3(C2)C[C@@H](C(N)=O)N(C(=O)c2cc([N+](=O)[O-])cc([N+](=O)[O-])c2C)C3)c1 (stereo partly specified) 0.296
Cn1c(C(=O)N2CCC(C(N)=O)CC2)cc2c(=O)n(C)c3ccccc3c21 0.0764
O=C(NCCc1ccccc1)/C(=C\c1ccc([N+](=O)[O-])cc1)NC(=O)c1ccccc1 0.653
CCOc1c2ccc(C(=O)NCc3ccc(OC(F)(F)F)cc3)cc2nn1C -1.9
CCCC(=O)Nc1nc2ccc(NC(=O)c3cccnc3)cc2s1 -0.392
Cc1nc(-c2ccc(Cl)cc2)sc1C1(C)CC(c2ccc(Br)cc2)=NO1 (stereo unspecified) -0.405
O=C1CCC(=O)N(O)CCCCCNC(=O)CCC(=O)N(O)CCCCCNC(=O)CCC(=O)N(O)CCCCCN1 0.127
O=[N+]([O-])c1ccccc1NCc1ccc(Cl)cc1 -0.134
N#Cc1nc(COc2ccc(-c3ccccc3)cc2)oc1NCc1cccnc1 -1.76
Cc1ccc(C)c(N(CC(=O)NCc2ccco2)C(=O)CCC(=O)Nc2ccccn2)c1 -2.66
COC(C[C@@H](O)C[C@@H](O)[C@H](C)OCc1ccccc1)OC 0.484
O=C(Cn1nnc(-c2ccc(CN3CCOCC3)cc2)n1)NC1CCCCC1 -0.444
COc1ccccc1CSc1nc2ccccc2[nH]1 -0.942
COc1ccccc1CNC(=O)c1ccc(SC)cc1OC -2.74
C/C=C(\C)C(=O)N1CC2(CC(c3cccc(NC(=O)CCCCC)c3)=NO2)C[C@@H]1C(N)=O (stereo partly specified) -0.0964
CCO[C@H]1OC(C(=O)Nc2ccccc2)=C[C@@H](C2CC2)[C@@H]1CCCO 0.964
COc1ccc(/C=C/C(=O)Nc2c(C)nn(C)c2C)cc1COc1ccc(Br)cc1 -1.13
COC(=O)c1cccc(NC(=O)CSc2nc(C)cc(=O)[nH]2)c1 0.842
CCS(=O)(=O)n1nc(-c2ccc(OC)cc2)nc1SC -0.316
O=C(Nc1ccccc1)O/N=C1\CCCCC1c1ccc([N+](=O)[O-])cc1[N+](=O)[O-] (stereo unspecified) -1.88
COc1cc(OC)c(/C=N/NC(=O)c2ccc([N+](=O)[O-])cc2)cc1Br -0.234
CC(C)CC(CO)N1CCN(C(=O)c2ccc(Cl)cc2Cl)CCC1=O (stereo unspecified) 0.363
O=C(CSc1nnc(-c2c[nH]c3ccccc23)o1)c1ccccc1 0.381
CC1CN(c2nc(-c3ccccc3)nnc2-c2ccccc2)CC(C)O1 (stereo unspecified) -0.222
CC(C)C(=O)OCC(=O)Nc1ccc2c(c1)CCC2 0.246
C#CCCOC(=O)N1C2=NC(C(=O)OC)=C(C(=O)OC)[C@@H]3N(C)c4ccc(OC)cc4[C@]23C[C@H]1C(=O)OC 0.061
O=c1[nH]snc1-c1c(Cl)cccc1Cl 0.688
Cc1cccc2cc(C#N)c(N3CCCC3)nc12 -0.395
CCCc1[nH]nc2c1C(c1ccc(Br)s1)C(C#N)=C(N)O2 (stereo unspecified) 0.903
O=C(CSc1nnc(-c2ccccc2)o1)N1CCOCC1 -0.483
COc1ccc2c(c1)CC[C@@H]1[C@@H]2CC[C@]2(C)C(=O)CC[C@@H]12 -0.311
Cn1c(=O)c2c(ncn2CC(=O)N2CCN(c3ccccc3)CC2)n(C)c1=O 0.538
Cc1ccc(NC(=O)C2CC(c3ccc(F)cc3)=NO2)cc1 (stereo unspecified) 0.0436
OCCCN1c2ccccc2Nc2nnc(-c3ccccc3)cc21 0.492
CC(=O)c1ccc(Cc2ncc(C(F)(F)F)cc2Cl)s1 -0.288
NC(=O)CSc1c[nH]c2ccccc12 0.666
CCOC(=O)CSc1nc2c(sc(=S)n2CCc2ccccc2)c(=O)n1Cc1ccco1 -3.99
CCCCNC(=O)c1onc(CSc2cccc(OC)c2)c1C(=O)O -0.115
COCCNC(=O)c1onc(CSc2cccc(C)c2)c1C(=O)O 1.46
COc1ccc(C(=O)Nc2nc(-c3ccc(OC)cc3)c(-c3ccc([N+](=O)[O-])cc3)s2)cc1 -2.13
COc1ccc(-c2nc3c(s2)CCc2onc(-c4ccc(Br)cc4)c2-3)cc1 0.734
O=C(Nc1cccc2ncccc12)C(Cl)(Cl)Cl 1.36
COc1ccc(SCCN2CCN(CC(C)C)CCC2=O)cc1 0.677
COc1c(O)cc2oc(-c3ccc(O)c(O)c3)cc(=O)c2c1O 1.78

B-score, active:
CCOC(=O)c1cccc(NC(=O)CN(c2ccc(C)cc2)S(=O)(=O)c2c(C)noc2C)c1 -6.06
CCCN(CCC)C(=O)C1c2ccccc2Oc2ccccc21 -4.57
COc1ccc(C(c2nnnn2C2CCCCC2)N2CCN(c3ccccc3F)CC2)cc1 (stereo unspecified) -6.41
COc1ccc(OC)c(C(=O)c2coc3ccc(OC)cc23)c1 -3.61
CSc1ccc(S(=O)(=O)Nc2cccc(F)c2)cc1 -4.09
O=C1N=C2SCCN2/C1=C\c1c(Cl)cccc1Cl -7.62
Cc1cc(C)cc(N(CC(=O)N2CC=C(c3ccccc3)CC2)S(=O)(=O)c2c(C)noc2C)c1 -4.03
CCOc1ccc(C(C)C)cc1S(=O)(=O)n1nc(C)cc1C -4.23
COc1ccc(NC(=O)CSc2nc(NS(=O)(=O)c3ccc(C)cc3)cc(=O)[nH]2)cc1 -6.39
c1ccc(CSc2nnc(-c3ccco3)n2Cc2ccccc2)cc1 -4.26
Cc1cccc(S(=O)(=O)CC(=O)Nc2nc(-c3ccccc3)cs2)c1 -8.29
Cc1ccc(S(=O)(=O)N(CC(=O)N2CCc3ccccc3C2)c2cccc(Cl)c2)cc1 -5.57
CCOc1ccccc1Oc1cn[nH]c1-c1ccc(OC)cc1O -3.81
CC(=O)C1=C(C)NC(C)=C(C(C)=O)C1c1cn(-c2ccccc2)nc1-c1cccs1 -3.89
CCn1nc(C)c(NC(=O)/C=C/c2ccc(OC)c(COc3ccc(Br)cc3)c2)c1C -3.94
CC(=O)c1nn(-c2cccc(Br)c2)cc1C(=O)c1cccc2ccccc12 -4.57
O=C(CN1CCCCCC1)N1c2ccccc2Sc2ccc(C(F)(F)F)cc21 -4.47
COc1cccc(NC(=O)c2nn(C34CC5CC(CC(C5)C3)C4)cc2[N+](=O)[O-])c1 -4.14
O=C(Cc1c[nH]c2ccccc12)OCCOC(=O)Cc1c[nH]c2ccccc12 -6.55
